Source: PubChem BioAssay (several laboratories)
Hits are enriched below; roughly 4.5% of the tested compounds scored in any of these assays.
EBNA-1 inh: EBNA-1 DNA-binding inhibitors, primary screen, biochemical, fluorescence polarization. inhibition, % at 14.8 µM. 300,000 compounds, 0.34% hits. AID 1950, 2009; in the data active means inhibition above about 28%
dFosB activator: activators of delta FosB homodimer, primary screen, biochemical, fluorescence polarization, TAMRA-CDK5 oligo, single point; Protein FosB (Mus musculus), P13346; 340,000 compounds, 0.99% hits; purified delta FosB; percent of positive-control signal above neutral wells; activation, % at 25 µM;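 active means mean activation above about 17%, with every replicate also reaching it, limit read from the data, passing the limit was not always enough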
Rpn11 block: Rpn11 (PSMD14) deubiquitinase inhibitors, primary screen, biochemical, fluorescence polarization, uHTS. human 26S proteasome, Ub4-pepOG fluorescence polarization; 20S core pre-blocked with epoxomicin. 360,000 compounds, 0.59% hits. 26S proteasome non-ATPase regulatory subunit 14 (Homo sapiens), O00487. inhibition, % at 20 µM;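 active means inhibition at 20 µM, scaled to each plate's controls, above about 33%, limit read from the data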
Target sequence (O00487 whole entry, looked up): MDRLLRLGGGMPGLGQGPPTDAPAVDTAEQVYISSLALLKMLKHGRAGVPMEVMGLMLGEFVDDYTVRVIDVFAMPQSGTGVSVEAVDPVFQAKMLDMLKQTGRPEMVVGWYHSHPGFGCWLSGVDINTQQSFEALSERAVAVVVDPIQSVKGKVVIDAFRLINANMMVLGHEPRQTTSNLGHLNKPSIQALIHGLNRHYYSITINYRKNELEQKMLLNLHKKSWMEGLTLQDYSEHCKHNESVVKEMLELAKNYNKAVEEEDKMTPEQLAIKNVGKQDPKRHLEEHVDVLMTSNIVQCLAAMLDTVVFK
TPT1 inh: Candida albicans TPT1 enzyme inhibitors, primary screen, biochemical, fluorescence polarization; recombinant caTPT1, FP RNA substrate dephosphorylation; 300,000 compounds, 0.81% hits; tRNA 2'-phosphotransferase TPT1 (Candida albicans SC5314); inhibition, % at 5 µM;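 active means inhibition above the mean of all tested compounds plus 3 SD, set per screening campaign, cut at about 24% in these data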;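 further: plate controls were DMSO alone for no effect and ferristatin control at 100 nM for full effect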
NR3A LBD binder: binders of NR3A ligand-binding domain, primary screen, biophysical, differential scanning fluorimetry, uHTS; AID 1259313, 2017; Glutamate receptor ionotropic, NMDA 3A (GRIN3A) ligand-binding domain; 340,000 compounds, 2.5% hits; Tm shift relative to glycine control, % at 25 µM; NR3A LBD differential scanning fluorimetry, Tm shift; 0% = protein alone, 100% = glycine-bound protein;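 active means melting temperature shift of at least 10% of the positive control shift, at one fixed dose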
ZTA counter: counter-screen for EBNA-1 inhibitors: inhibitors of Epstein-Barr virus ZTA; P03206; ZTA-DNA binding, fluorescence polarization; inhibition, % at 11 µM; 320,000 compounds, 0.15% hits; in the data active means inhibition above about 33%
Target sequence (P03206 whole entry, looked up): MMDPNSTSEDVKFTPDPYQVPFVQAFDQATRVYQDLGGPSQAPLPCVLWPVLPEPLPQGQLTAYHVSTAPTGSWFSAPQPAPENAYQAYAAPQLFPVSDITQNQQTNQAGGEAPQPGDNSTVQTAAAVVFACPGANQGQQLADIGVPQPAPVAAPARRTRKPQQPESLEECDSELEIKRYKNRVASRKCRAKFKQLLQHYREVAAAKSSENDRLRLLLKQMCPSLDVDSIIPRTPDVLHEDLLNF
An asterisk follows results filed as active; · = no result shown.

SMILES | EBNA-1 inh | dFosB activator | Rpn11 block | TPT1 inh | NR3A LBD binder | ZTA counter
COc1cnn(-c2ccc(Br)cc2)c(=O)c1SCc1ccccc1 | -3.2 | -14.2 | 5.0 | -2.1 | 15.4* | 5.2
Cc1ccc(N(CC(=O)N/N=C/c2ccc(OC3CSC3)cc2)S(=O)(=O)c2ccccc2)c(C)c1 | -3.4 | -4.8 | 0.2 | 1.5 | 6.6 | 3.0
COc1ccc2nc(SCC(=O)C(C)(C)C)[nH]c2c1 | -7.9 | 7.7 | -10.5 | -0.3 | 122.6* | -7.8
N=C1S/C(=C\c2cccc3ccccc23)C(=O)N1c1ccc(F)cc1 | 8.9 | -7.6 | 1.6 | 2.8 | 11.0* | 1.5
CC(OC(=O)C1CC(=O)N(Cc2ccccc2)C1)C(=O)Nc1cccc(C#N)c1 (stereo unspecified) | 11.0 | -5.8 | -12.7 | 0.1 | 1.8 | -8.6
COc1cc2c(cc1NC(=S)Nc1cccc3ccccc13)oc1ccccc12 | 1.1 | 11.4 | 2.5 | -0.6 | 4.6 | -7.8
COc1cc(NS(=O)(=O)c2ccc(Nc3nc(-c4cccc([N+](=O)[O-])c4)cs3)cc2)nc(OC)n1 | 5.9 | -7.4 | 1.3 | -1.9 | 28.9* | -0.2
O=C(Nc1nc(-c2cc(Cl)sc2Cl)cs1)c1ccc(Br)s1 | 8.0 | -5.9 | -1.9 | -6.7 | -2.0 | -3.8
O=C(N/N=C/c1c[nH]c2ccc(Br)cc12)c1ccn(Cc2ccc(Cl)cc2Cl)n1 | 7.4 | -4.4 | 3.4 | -1.1 | 17.0* | 7.3
CCOC(=O)CNC(=O)N1CCCC(Cc2ccccc2)(C(=O)OCC)C1 (stereo unspecified) | -13.3 | -11.2 | 1.6 | 1.7 | 0.1 | -4.6
O=S(=O)(NN=Cc1ccc(O)cc1O)c1cc(Cl)c(Cl)cc1Cl | · | -2.1 | -1.8 | · | 21.8* | ·
Clc1cnc(N/N=C/c2ccncc2)c(Cl)c1 | -0.2 | -1.2 | -5.5 | 3.7 | 0.5 | -0.2
O=C(Nc1cc(Sc2nc3ccccc3s2)cc([N+](=O)[O-])c1)c1cccc(F)c1F | -5.2 | 2.3 | -1.8 | -1.2 | 6.8 | -15.2
NC(=O)c1cccnc1Nc1ccccc1F | 11.2 | -7.9 | -3.5 | -1.8 | -1.0 | 0.1
Cc1cc(F)ccc1-c1cc(C(=O)Nc2ccc(F)cc2)[nH]n1 | · | · | 1.0 | · | · | ·
O=C(/C=C/c1ccco1)NC(=S)Nc1nc(-c2ccc3ccccc3c2)cs1 | -3.0 | -3.4 | 7.6 | 2.3 | 33.0* | 6.8
Cc1ccc(NC(=O)CC2SC(=Nc3ccc(O)cc3)NC2=O)cc1 (stereo unspecified) | 11.9 | -3.8 | -2.2 | -1.0 | -2.2 | 19.8
Cc1ccc(-n2ncc3c(=O)n(CC(=O)Nc4cccc(Cl)c4)cnc32)cc1C | -6.6 | 42.3* | 3.2 | -0.4 | 5.2 | -13.9
CC(=O)Nc1nc2cc([N+](=O)[O-])ccc2s1 | · | -0.3 | 13.7 | · | -0.4 | -15.4
O=C(CN1CCc2cc3c(cc2C1)OCCCO3)Nc1cccc(Br)c1 | -0.8 | 0.9 | -6.1 | 0.5 | -5.5 | -3.7
CC1(C)COC(c2ccc3c(c2)OCO3)OC1 | · | 8.1 | 0.6 | · | 11.2* | ·
COC1=CC(=O)OC(c2ccco2)C1 (stereo unspecified) | · | -1.1 | 1.1 | · | 0.6 | ·
COc1ccc(C(=O)Nc2nnc(S(=O)(=O)N3CCOCC3)s2)cc1 | 6.8 | -10.2 | 3.5 | -0.5 | 1.4 | -4.3
Cn1c(=O)n(C)c2cc(N3CCCCC3)c(NC(=O)c3ccccc3)cc21 | -6.4 | -8.6 | 0.6 | -0.2 | -0.2 | 1.7
CCOC(=O)c1ccc[n+](CC(=O)c2ccc(NC(=O)c3ccccc3)cc2)c1 | 6.5 | -22.9 | 0.2 | -1.9 | 0.3 | -8.9
SMILES | EBNA-1 inh | dFosB activator | Rpn11 block | TPT1 inh | NR3A LBD binder | ZTA counter
O=C(O)C(Cc1ccccc1)N1C(=O)c2c(Cl)c(Cl)c(Cl)c(Cl)c2C1=O (stereo unspecified) | -5.4 | -8.4 | 11.8 | -1.4 | 11.3* | 3.2
Cc1cccc(NC(=O)c2nc[nH]c2C(=O)NCCCCNC(=O)c2[nH]cnc2C(=O)Nc2cccc(C)c2)c1 | · | 4.2 | -3.3 | · | 13.1* | ·
O=C(N/N=C/c1c(F)cccc1Cl)C1CC1 | 2.6 | 3.3 | -7.5 | -0.5 | -0.7 | 7.6
CCOC(=O)C1=CN(Cc2cccc(-c3ccc(F)cc3)c2)S(=O)(=O)N(C)C1C (stereo unspecified) | · | -4.6 | 0.7 | · | 12.7* | ·
CN(N=O)c1ccc(CC2CCc3ccccc32)cc1 (stereo unspecified) | · | 5.4 | -2.4 | · | 15.4* | ·
O=[N+]([O-])c1cccc(-c2ccc(/C=N/NC(=S)Nc3cccc(F)c3)o2)c1 | 4.6 | -13.0 | -2.3 | -0.9 | 28.5* | 14.8
CN(C)S(=O)(=O)c1cc(C(=O)OCCn2cnc3c2c(=O)n(C)c(=O)n3C)ccc1Cl | 5.0 | 1.2 | -5.2 | -5.5 | -0.6 | 2.7
NC(Cc1ccc(F)cc1)c1csc(NC(=O)NC(c2ccccc2)c2ccccc2)n1 (stereo unspecified) | · | · | 0.4 | · | · | ·
O=C1C=C(N2CCOCC2)c2cccc3cccc1c23 | · | · | -39.2 | · | · | ·
CN(C)CCCNC(NC(=O)c1cccs1)C(Cl)(Cl)Cl (stereo unspecified) | -1.5 | -0.1 | -1.5 | 0.3 | -0.6 | 3.0
COc1cc(NC(=O)c2ccno2)cc(C(=O)Nc2cccc(C(F)(F)F)c2)c1 | 1.3 | -4.0 | -1.3 | -0.3 | 7.7 | 7.3
c1ccc2[nH]c(-c3cnco3)cc2c1 | 0.5 | -3.1 | 2.7 | -6.5 | 11.2* | -6.1
COc1cccc(Oc2cn[nH]c2-c2ccc(OC)cc2O)c1 | -11.8 | -0.2 | -4.1 | 0.8 | 22.2* | -8.5
Cc1nn(C)c(C)c1C1C(C#N)=C(N)OC2=C1C(=O)CCC2 (stereo unspecified) | 8.0 | 1.0 | 1.0 | 2.0 | 11.6* | 7.3
CCOCCn1ccc2c(OCC(=O)Nc3cc(OC)ccc3OC)cccc2c1=O | 7.7 | -9.4 | 0.4 | 1.6 | 11.4* | 9.9
COc1ccc(-n2c(=S)[nH]c3cc(C(=O)Nc4ccc(C)c(F)c4)ccc3c2=O)c(OC)c1 | 0.8 | 4.2 | 3.4 | -5.3 | 13.3* | -9.3
COc1ccc(NC2CCCN(C(=O)CCc3scnc3C)C2)cc1 (stereo unspecified) | 6.5 | -2.3 | 0.4 | -3.5 | 14.1* | -5.7
CN(C)c1ccc(N=Nc2nc3ccccc3n2C)cc1 | -1.9 | 20.6* | 16.4 | -1.3 | -2.2 | -7.0
Cn1cc(C(=O)Nc2ccc(Cl)c(Cl)c2)cn1 | 7.4 | -8.8 | 27.6 | 0.1 | 2.5 | 4.8
Nc1cc(-c2ccc(Br)cc2)[nH]n1 | 0.4 | -8.7 | -0.6 | 0.1 | 11.6* | 1.5
Nc1c(-c2ccc(Cl)cc2)cnc2c(-c3ccccc3)cnn12 | 8.8 | 5.2 | -11.3 | -6.4 | -8.2 | 12.1
